Out of some 200,000 compounds screened, about 3,000 (1.5%) were called active. This excerpt belongs to a sample that is enriched for actives. A number with no mark means an inactive call.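 The calls were made as follows: active = inhibition above about 50% when tested at 10 µM (limit read from the data); inactive = the rest.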

For the assay, the target named is Luciferin 4-monooxygenase (Photinus pyralis) (UniProt P08659). Description: inhibition of purified FLuc reporter enzyme – biochemical, luminescence, ATPLite, artefact control for luciferase-based inhibitor screens, primary screen (AID 1006). To be noted: ATPLite firefly luciferase biochemical luminescence, 10 min; at 10 µM; hits give high values.
Luciferin 4-monooxygenase (Photinus pyralis), sequence (P08659 whole entry, looked up): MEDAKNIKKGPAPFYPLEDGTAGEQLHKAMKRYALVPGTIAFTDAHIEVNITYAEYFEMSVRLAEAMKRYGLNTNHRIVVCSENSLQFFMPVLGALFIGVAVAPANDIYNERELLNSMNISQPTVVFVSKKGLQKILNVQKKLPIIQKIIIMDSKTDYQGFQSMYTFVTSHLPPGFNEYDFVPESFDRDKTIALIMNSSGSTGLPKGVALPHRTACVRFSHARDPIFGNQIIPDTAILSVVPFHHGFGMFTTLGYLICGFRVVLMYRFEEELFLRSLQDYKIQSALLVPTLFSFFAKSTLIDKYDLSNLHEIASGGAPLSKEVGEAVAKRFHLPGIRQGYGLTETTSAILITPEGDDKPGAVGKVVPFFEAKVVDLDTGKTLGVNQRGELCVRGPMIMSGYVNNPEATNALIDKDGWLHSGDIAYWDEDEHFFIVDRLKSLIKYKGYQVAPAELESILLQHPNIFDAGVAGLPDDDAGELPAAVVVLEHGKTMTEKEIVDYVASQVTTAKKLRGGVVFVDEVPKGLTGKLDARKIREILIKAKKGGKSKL
A word on the inhibition: it is the change of the read-out against control, counted positive when it falls. For the molecule `CCC(C)(NC(=O)c1ccccn1)C(=O)NC1CCCCC1` (centres undefined), the inhibition was -4.6%.
Turning to `N/C(=N\OC(=O)CC1CCCCC1)c1ccccc1`, the inhibition is 90.2% (active).
For the molecule `Cc1ccc(NC(=O)C(=O)NCc2ccc(/C=N/NC(=O)c3c(C)nc4cc(C)ccn34)o2)cc1`, the inhibition is 70.8% (active).
Regarding `O=C(CSc1ccc2nnc(-c3ccccc3)n2n1)N1CCCc2ccccc21`, the inhibition is 4.5%.
Turning to `CCc1ccc2nc3sc(C(=O)Nc4nnc(CC)s4)c(N)c3cc2c1`, the inhibition is 51.9% (active).
To `COc1cccc(-c2ccc(SCC(=O)N3CCN(c4ccccc4)CC3)nn2)c1` belongs -6.1%; to `Brc1ccc(-c2csc(N/N=C/c3ccc4c(c3)OCO4)n2)cc1`, -0.1%.
For `CSc1ccc(/C=N/N2CCN(Cc3ccccc3Cl)CC2)cc1`, the inhibition is -7.8%.
Regarding `O=C1COc2ccc(C(=O)COC(=O)C3CC(O)CN3S(=O)(=O)c3ccc(Cl)cc3)cc2N1` (centres undefined), the inhibition was 29.8%.
`CCOC(=O)c1c(C)[nH]c(C2=NNC(=NC(C)COC)SC2)c1C` (centres undefined): the inhibition is 56.5% (active).
To `Cc1ccc2c(c1)C(c1ccccc1)N(C(=O)c1ccc(S(=O)(=O)N3CCOCC3)cc1)CC(=O)N2` (centres undefined) belongs -5.3%; to `CCc1cc2c(=O)c(-c3ccc(F)cc3)c(C(F)(F)F)oc2cc1OCC(=O)O`, -5.2%; to `COc1ccc(C2=NN(c3nc4ccccc4s3)C(=O)C2)cc1`, 59.7% (active).
With `CCOc1cccc(-n2nnnc2-c2ccc(OC)cc2)c1`, the inhibition is -0.7%.
For the molecule `CCN(CC)S(=O)(=O)c1cc(C(=O)Nc2ccccn2)ccc1C`, the inhibition is 58% (active).
As for `Cc1ccc(C)c(CSc2nc(-c3ccco3)nc3c2c(=O)n(C)c(=O)n3C)c1`, the inhibition is 0.1%.
Regarding `CC(C)(C)c1nnc(N/N=C/c2ccc(O)cc2)n(N)c1=O`, the inhibition is 17.8%.
On to `CCOc1ccc(C(CC(=O)O)NC(=O)C23CC4CC(CC(C4)C2)C3)cc1OC` (centres undefined), for which the inhibition was -3.9%.
For the molecule `Cc1nc(-c2ccccc2)sc1C(=O)/C=C/N(C)C`, the inhibition was 10.8%.
As for `O=C(OC1CCOC1=O)c1cccc(S(=O)(=O)Nc2ccc(F)cc2)c1` (centres undefined), the inhibition was -4.8%.
On to `Cc1ccn(-c2cccc(-n3ccc(C)n3)n2)n1`, for which the inhibition was 61.1% (active).
As to `Cc1cc(C(=O)CCl)c(C)n1CC1COc2ccccc2O1` (centres undefined), the inhibition is -0.3%.
Next, `Cc1ccc(C(=O)Nc2ccc(C)c(S(=O)(=O)N(C)C)c2)s1`: 71.1% (active).
On to `O=C(Oc1ccc([N+](=O)[O-])cc1)c1ccc(Cl)c(S(=O)(=O)N2CCCCC2)c1`, for which the inhibition is -5.6%.
Next, `Cc1cc(C)cc(C(=O)N(CCc2ccccc2)C2=CC3CCC(C2)N3C)c1` (centres undefined): -2.2%; `CC(C)=C1SC(N2CCN(c3cccc(C)c3)CC2)=NC1=O`: -5.6%.
With `CCOc1cc(NC(=O)c2ccccn2)c(OCC)cc1NC(=O)c1ccc(OC)cc1`, the inhibition is -2.9%.
In the case of `Cc1cc(C)c2c(NC(=O)C3CC3)nn(C)c2n1`, the inhibition was -5.8%.
For `CN(C)c1nccc(NCc2ccccc2)c1C#N`, the inhibition is -1.3%.
Regarding `Cc1ccc2cc3cc(C(=O)N4CCCCCC4)oc3nc2c1`, the inhibition is 69.5% (active).
Turning to `N/C(=N\OC(=O)N1c2ccccc2Sc2ccccc21)c1ccc(Br)cc1`, the inhibition is -3.4%.
As for `Cc1cccc(/C(N)=N/OC(=O)c2ccccc2Cl)c1`, the inhibition is 89.7% (active).
As to `Cc1ccc(N2CCN(C3=NC(=O)/C(=C\c4cccs4)S3)CC2)cc1`, the inhibition was -3.4%.
To `CCCCOc1ccc(-c2nnc(-c3ccco3)o2)cc1` belongs 25.4%; to `CCCC(=O)Nc1ccc(C(=O)N/N=C/c2ccc[nH]2)cc1`, -1.8%.
As to `C=CCNc1scc(-c2ccccc2)[n+]1CC=C`, the inhibition was -5.9%.
Next, `CCOc1ccc(C(=O)Nc2ccncc2)cc1`: 11.8%; `CCc1ccc(Oc2nc([N+](=O)[O-])nn2C)cc1`: -9.5%; `CNC(=O)NC(=O)C(OC(=O)c1cccc(S(=O)(=O)N2CCCCC2)c1)c1ccccc1` (centres undefined): -3.2%.
In the case of `CC(=O)Nc1ccc(S(=O)(=O)NCC(=O)OCc2cc(=O)oc3ccc4ccccc4c23)cc1`, the inhibition was -3.3%.
`O=Cc1ccc(OCc2cn3ccccc3n2)cc1`: the inhibition was 50.3% (active).
As for `O=C(Cn1c(N2CCN(C/C=C/c3ccccc3)CC2)nc2ccccc21)c1ccccc1`, the inhibition is -2.2%.
On to `CSc1nc2ccc(NC(=O)c3c(F)cccc3F)cc2s1`, for which the inhibition is 12.4%.
As for `Cc1ccc(S(=O)(=O)N2CCC(C(=O)NCC3CCCO3)CC2)cc1` (centres undefined), the inhibition was -6.3%.
Consider `O=C(CCNS(=O)(=O)c1ccc(Br)s1)NCc1ccccc1Cl`, for which the inhibition is -3.8%.
In the case of `O=C(NCCOc1ccccc1)c1ccccc1`, the inhibition is 14.7%.
With `COc1cccc(OC)c1C(=O)Nc1ccc(N2CCCCC2)cc1`, the inhibition is -8.2%.
To `COc1ccccc1/C=C/C1=NC(=C\N(C)C)/C(=O)O1` belongs 0.6%.
As to `COc1ccc(-c2ccnc(SCC(=O)N3CCOCC3)n2)cc1`, the inhibition is -3.4%.
As for `CCOc1ccc(-c2nnc(-c3ccco3)o2)cc1`, the inhibition is 79.2% (active).
`COc1cccc(-c2nc(S(=O)(=O)c3ccccc3)c(N3CCOCC3)o2)c1`: the inhibition was -0.7%.
In the case of `O=C(CCCN1C(=O)/C(=C/c2ccco2)SC1=S)Nc1ccccc1`, the inhibition is -3.2%.
For `CCc1nnc(NC(=O)c2sc3nc(C)cc(COC)c3c2N)s1`, the inhibition was -1.1%.
To `CSc1ccccc1NC(=O)CN(C)CC(=O)Nc1ccc(Cl)cc1[N+](=O)[O-]` belongs 1.5%.
Regarding `O=C(NCCc1ccccn1)c1cc(-c2ccc(Cl)cc2)nc2ccccc12`, the inhibition is 1.6%.
Next, `CCOC(=O)N1CCN(CC(=O)Nc2ccc(F)cc2)CC1`: -7.1%; `O=C(NNC(=S)NC1CCCCC1)c1ccccc1Cl`: -0.5%; `CC(=O)Nc1cccc(-c2nc3ccccc3s2)c1C`: 52% (active).
`O=C(NNc1cc(Cl)ccc1Cl)c1cccnc1Cl`: the inhibition was -7.9%.
Take `COc1cc(C(=S)N2CCOCC2)ccc1O`: the inhibition is -1%.
To `COCC1CCCN(Cc2nc(-c3ccc4c(c3)OCO4)no2)C1` (centres undefined) belongs 0.8%.
With `COc1cccc(CNC(=O)c2n[nH]c3ccccc23)c1`, the inhibition is 51.1% (active).
`O=C(O)CCCCOn1ccnc1`: the inhibition is 0.6%.
As to `Cn1cnnc1SCC(=O)NNC(=O)COc1ccc(Br)cc1`, the inhibition was 3.3%.

Source of the values: PubChem BioAssay AID1006 (Sanford-Burnham Center for Chemical Genomics, 2008).
